From PubChem BioAssay (NCI)
This is part of a sample that, as a whole, favours compounds with a hit. Of some 83,000 tested, about 20% had one in any assay.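 For each line, cells grew in 96-well plates with the test compound present at a single concentration for 48 hours.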 The source made the active and inactive calls. The calls were made as follows: active = growth percent below 10; inactive = the rest.

How the values were obtained:
Test in all cases: NCI-60 one-dose screen, 48 h (100 = growth as untreated, 0 = no growth, -100 = all killed)
Conditions in all cases: 10 µM unless noted
SR leukemia = system: SR leukemia
RPMI-8226 leukemia = system: RPMI-8226 leukemia
OVCAR-8 ovarian = system: OVCAR-8 ovarian
OVCAR-5 ovarian = system: OVCAR-5 ovarian
OVCAR-4 ovarian = system: OVCAR-4 ovarian
SK-OV-3 ovarian = system: SK-OV-3 ovarian
IGROV1 ovarian = system: IGROV1 ovarian
OVCAR-3 ovarian = system: OVCAR-3 ovarian
HS 578T breast = system: HS 578T breast
NCI/ADR-RES ovarian = system: NCI/ADR-RES ovarian
T-47D breast = system: T-47D breast
BT-549 breast = system: BT-549 breast
MDA-MB-435 melanoma = system: MDA-MB-435 melanoma
SW-620 colon = system: SW-620 colon
MCF7 breast = system: MCF7 breast
HCT-116 colon = system: HCT-116 colon
HCC-2998 colon = system: HCC-2998 colon
KM12 colon = system: KM12 colon

Measured: growth

COc1cc(C2C(C(=O)c3cccs3)=C(O)C(=O)N2CCN2CCOCC2)cc(OC)c1OC (configuration not stated)
inactive: SR leukemia 111% | RPMI-8226 leukemia 108% | OVCAR-8 ovarian 113% | OVCAR-5 ovarian 108% | OVCAR-4 ovarian 110% | SK-OV-3 ovarian 109% | IGROV1 ovarian 100% | OVCAR-3 ovarian 102% | HS 578T breast 112% | NCI/ADR-RES ovarian 107% | T-47D breast 104% | BT-549 breast 107% | MDA-MB-435 melanoma 99.5% | SW-620 colon 97.2% | MCF7 breast 95.1% | HCT-116 colon 101% | HCC-2998 colon 101% | KM12 colon 98.3%

Cc1cc(Nc2nc(-c3cccnc3)nc3ccccc23)n[nH]1
active: HS 578T breast 5.1%
inactive: SR leukemia 15.5% | RPMI-8226 leukemia 98.8% | OVCAR-8 ovarian 80.6% | OVCAR-5 ovarian 65.9% | OVCAR-4 ovarian 60.8% | SK-OV-3 ovarian 21.9% | IGROV1 ovarian 28.9% | OVCAR-3 ovarian 59% | NCI/ADR-RES ovarian 69.3% | T-47D breast 27.2% | BT-549 breast 47.2% | MDA-MB-435 melanoma 56.2% | SW-620 colon 47% | MCF7 breast 23% | HCT-116 colon 30.9% | HCC-2998 colon 69.7% | KM12 colon 19.1%

O=C(O)c1cccc2c1-c1ccccc1C2=O
inactive: SR leukemia 94.2% | RPMI-8226 leukemia 124% | OVCAR-8 ovarian 103% | OVCAR-5 ovarian 92.2% | OVCAR-4 ovarian 105% | SK-OV-3 ovarian 103% | IGROV1 ovarian 85% | OVCAR-3 ovarian 102% | HS 578T breast 97.7% | NCI/ADR-RES ovarian 100% | T-47D breast 93.1% | BT-549 breast 85.8% | MDA-MB-435 melanoma 97.7% | SW-620 colon 95.7% | MCF7 breast 92.3% | HCT-116 colon 92.6% | HCC-2998 colon 99% | KM12 colon 97.9%

NS(=O)(=O)N(c1cc(C(F)(F)F)cc(C(F)(F)F)c1)C1CCN(Cc2ccc(F)cc2)CC1
inactive: RPMI-8226 leukemia 28.1% | OVCAR-8 ovarian 73.2% | OVCAR-5 ovarian 90.9% | OVCAR-4 ovarian 72.4% | SK-OV-3 ovarian 87.9% | IGROV1 ovarian 61.9% | OVCAR-3 ovarian 60% | HS 578T breast 84% | NCI/ADR-RES ovarian 51.3% | T-47D breast 37.2% | BT-549 breast 81% | MDA-MB-435 melanoma 70.1% | SW-620 colon 63.8% | MCF7 breast 49.6% | HCT-116 colon 38% | KM12 colon 40.2%
active: SR leukemia -35.1% | HCC-2998 colon -50.4%
